PubChem BioAssay (NCI)
The panel holds about 79,000 compounds, 15% with a hit somewhere; the sample as a whole holds those more often. Calls of active or inactive are those of the source. No stated cut-off is given here; in the data, active means growth inhibition above about 70%; inactive means the rest.

Experiments:
[1] = NCI Yeast Anticancer Drug Screen. Data for the rad52 strain (AID 147);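 further: 0% = growth of vehicle-treated control cultures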; settings: S. cerevisiae rad52 mutant growth inhibition, stronger effect = higher value
Outline: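 Vehicle-treated cultures served as the reference for growth inhibition of compound-exposed yeast bearing a DNA repair mutation.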

[2] = NCI Yeast Anticancer Drug Screen. Data for the rad50EPP+ strain (AID 151);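 further: 0% = growth of vehicle-treated control cultures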; settings: S. cerevisiae rad50 mutant strain, stronger effect = higher value
Outline: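 In this screen, rad50EPP+ yeast were exposed to compounds. Growth inhibition was scored against vehicle-treated controls.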

[3] = NCI Yeast Anticancer Drug Screen. Data for the mgt1 strain (AID 153); settings: S. cerevisiae mgt1 mutant growth inhibition, stronger effect = higher value
Outline: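 mgt1 strain exposed; growth vs vehicle control recorded as inhibition.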

[4] = NCI Yeast Anticancer Drug Screen. Data for the rad50 strain (AID 155);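 further: 0% = growth of vehicle-only cultures of the same strain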; settings: S. cerevisiae rad50 strain growth inhibition, stronger effect = higher value
Outline: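 Readout: growth inhibition relative to vehicle-treated cultures. Compound exposure was carried out in a genetically defined yeast strain deficient in DNA damage repair.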

[5] = NCI Yeast Anticancer Drug Screen. Data for the mec2-1 strain (AID 157); settings: S. cerevisiae mec2-1 strain, stronger effect = higher value
Outline: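 Vehicle-treated cultures served as reference for growth inhibition of compound-exposed mec2-1 yeast.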

[6] = NCI Yeast Anticancer Drug Screen. Data for the rad14 strain (AID 159);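 further: 0% = growth of vehicle-treated control cultures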; settings: S. cerevisiae rad14 strain growth inhibition, stronger effect = higher value
Outline: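 Growth inhibition vs vehicle controls; genetically altered yeast strain (DNA damage repair defect) treated with test compounds.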

[7] = NCI Yeast Anticancer Drug Screen. Data for the sgs1 mgt1 strain (AID 161);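 further: 0% = growth of cultures given vehicle only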; settings: S. cerevisiae sgs1 mgt1 strain, stronger effect = higher value
Outline: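 Genetically altered yeast, compound exposure, growth inhibition relative to vehicle.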

[8] = NCI Yeast Anticancer Drug Screen. Data for the CLN2oe strain (AID 163);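 further: 0% = growth of vehicle-only control cultures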; settings: S. cerevisiae CLN2oe strain, stronger effect = higher value
Outline: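 Inhibition relative to vehicle-treated yeast is reported. Cells: strain with genetic alteration in cell-cycle control, grown with compound.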

[9] = NCI Yeast Anticancer Drug Screen. Data for the cln2 rad14 strain (AID 165);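 further: 0% = growth equal to vehicle treated cultures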; settings: S. cerevisiae cln2 rad14 strain, stronger effect = higher value
Outline: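 Each compound was tested on cln2 rad14 yeast. Inhibition of growth was calculated against vehicle-exposed controls.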

[10] = NCI Yeast Anticancer Drug Screen. Data for the bub3 strain (AID 167); settings: S. cerevisiae bub3 mutant strain, stronger effect = higher value
Outline: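 Readout: yeast growth inhibition, expressed relative to vehicle-only wells. The test organism is a mutant strain from a panel with lesions in DNA repair or checkpoint genes.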

[11] = NCI Yeast Anticancer Drug Screen. Data for the wt2 strain (AID 169);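 further: 0% = growth of vehicle-treated yeast cultures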; settings: S. cerevisiae wt2 strain growth inhibition, stronger effect = higher value
Outline: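 Inhibition of yeast growth was determined after compound treatment, normalised to controls receiving only vehicle.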

[12] = NCI Yeast Anticancer Drug Screen. Data for the mlh1 strain (AID 171);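 further: 0% = growth of vehicle-treated control cultures of the same strain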; settings: S. cerevisiae mlh1 strain growth inhibition, stronger effect = higher value
Outline: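 Vehicle-normalised growth inhibition of a repair- or checkpoint-altered yeast strain following compound treatment.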

[13] = NCI Yeast Anticancer Drug Screen. Data for the mlh1 rad18 strain (AID 175); settings: S. cerevisiae mlh1 rad18 strain growth inhibition, stronger effect = higher value
Outline: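 Vehicle-treated cultures served as the reference for growth inhibition in a yeast strain carrying DNA damage repair alterations exposed to each compound.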

[14] = NCI Yeast Anticancer Drug Screen. Data for the rad18 strain (AID 177); settings: S. cerevisiae rad18 mutant growth inhibition, stronger effect = higher value
Outline: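 Test articles were incubated with altered yeast defective in DNA damage repair. Results are given as inhibition of growth versus vehicle.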

[15] = NCI Yeast Anticancer Drug Screen. Data for the wt1 strain (AID 149);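 further: 0% = growth of vehicle-treated wt1 cultures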; settings: S. cerevisiae wt1 strain (SPY 50644) growth inhibition, stronger effect = higher value
Outline: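 Growth inhibition read against vehicle controls after compound exposure of the wt1 yeast strain.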

[16] = NCI Yeast Anticancer Drug Screen. Data for the sgs1 strain (AID 173);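 further: 0% = growth of vehicle-only control cultures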; settings: S. cerevisiae sgs1 mutant, stronger effect = higher value
Outline: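 Screen format: yeast with repair or checkpoint alterations, compound exposure, growth read relative to vehicle.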

[17] = at 5.0 µM (retest, dose inferred, filed as 0.5)
[18] = at 50.0 µM (retest, dose inferred, filed as 5.0)

Measured: growth inhibition

CC1CCC2(NC1)OC1CC3C4CCC5CC(OC6OC(CO)C(OC7OC(CO)C(O)C(OC8OCC(O)C(O)C8O)C7OC7OC(CO)C(O)C(O)C7O)C(O)C6O)CCC5(C)C4CCC3(C)C1C2C (stereo unspecified)
inactive: [1]; at 1.2 µM 30% | [1]; at 3.7 µM 8% | [1]; at 11.0 µM 12% | [1]; at 33.0 µM 0% | [2]; at 1.2 µM 21% | [2]; at 3.7 µM 3% | [2]; at 11.0 µM 8% | [2]; at 33.0 µM 13% | [2]; at 100.0 µM 27% | [3]; at 1.2 µM -2% | [3]; at 3.7 µM -10% | [3]; at 11.0 µM -11% | [3]; at 33.0 µM -11% | [3]; at 100.0 µM 44% | [4]; at 1.2 µM -2% | [4]; at 3.7 µM -16% | [4]; [17] 1% | [4]; at 11.0 µM -14% | [4]; at 33.0 µM -6% | [4]; at 50.0 µM 28.9% | [4]; at 100.0 µM 62% | [5]; at 1.2 µM 13% | [5]; at 3.7 µM -14% | [5]; [17] 13% | [5]; at 11.0 µM -15% | [5]; at 33.0 µM 2% | [5]; at 50.0 µM 6.1% | [5]; at 100.0 µM 14% | [6]; at 1.2 µM 18% | [6]; at 3.7 µM 6% | [6]; at 11.0 µM -5% | [6]; at 33.0 µM -18% | [7]; [17] 1% | [7]; at 50.0 µM -24.1% | [8]; at 1.2 µM -15% | [8]; at 3.7 µM -14% | [8]; at 11.0 µM -10% | [8]; at 33.0 µM -4% | [8]; at 100.0 µM 46% | [9]; [17] -19% | [9]; [18] 68% | [9]; at 50.0 µM 28.8% | [10]; at 1.2 µM 0% | [10]; at 3.7 µM -19% | [10]; [17] 10% | [10]; at 11.0 µM -27% | [10]; at 33.0 µM -10% | [10]; at 50.0 µM 11.1% | [10]; at 100.0 µM 45% | [11]; at 1.2 µM -7% | [11]; at 3.7 µM -20% | [11]; at 11.0 µM -22% | [11]; at 33.0 µM -11% | [12]; at 1.2 µM -4% | [12]; at 3.7 µM -5% | [12]; at 11.0 µM -8% | [12]; at 33.0 µM -12% | [13]; [17] 59% | [14]; at 1.2 µM 4% | [14]; at 3.7 µM -19% | [14]; at 11.0 µM -14% | [14]; at 33.0 µM -25% | [14]; at 100.0 µM 61%
active: [1]; at 100.0 µM 76% | [4]; [18] 98% | [5]; [18] 97% | [6]; at 100.0 µM 77% | [7]; [18] 93% | [10]; [18] 74% | [11]; at 100.0 µM 99% | [12]; at 100.0 µM 90% | [13]; [18] 97% | [13]; at 50.0 µM 87.6%

CSC(=Nc1ccccc1)N(c1ccccc1)c1nc(=[N+](C)C)ss1
inactive: [15]; at 1.2 µM -2% | [15]; at 3.7 µM 7% | [15]; at 11.0 µM 54% | [2]; at 1.2 µM -1% | [2]; at 3.7 µM -5% | [2]; at 11.0 µM 23% | [3]; at 1.2 µM 2% | [3]; at 3.7 µM 7% | [4]; at 1.2 µM 3% | [4]; at 3.7 µM 13% | [4]; [17] 56% | [5]; at 1.2 µM 2% | [5]; at 3.7 µM 9% | [5]; [17] 26% | [6]; at 1.2 µM -5% | [6]; at 3.7 µM 7% | [7]; [17] 58% | [8]; at 1.2 µM -12% | [8]; at 3.7 µM -11% | [8]; at 11.0 µM 14% | [9]; [17] -1% | [10]; at 1.2 µM 1% | [10]; at 3.7 µM 22% | [10]; [17] 37% | [11]; at 1.2 µM 0% | [11]; at 3.7 µM 17% | [12]; at 1.2 µM -1% | [12]; at 3.7 µM 10% | [16]; at 1.2 µM 3% | [16]; at 3.7 µM 24% | [13]; [17] 44% | [14]; at 1.2 µM 4% | [14]; at 3.7 µM 34%
active: [15]; at 33.0 µM 93% | [15]; at 100.0 µM 98% | [2]; at 33.0 µM 87% | [2]; at 100.0 µM 97% | [3]; at 11.0 µM 84% | [3]; at 33.0 µM 98% | [3]; at 100.0 µM 99% | [4]; at 11.0 µM 93% | [4]; at 33.0 µM 98% | [4]; [18] 99% | [4]; at 50.0 µM 98.4% | [4]; at 100.0 µM 99% | [5]; at 11.0 µM 80% | [5]; at 33.0 µM 97% | [5]; [18] 99% | [5]; at 50.0 µM 99.3% | [5]; at 100.0 µM 99% | [6]; at 11.0 µM 92% | [6]; at 33.0 µM 99% | [6]; at 100.0 µM 99% | [7]; [18] 99% | [7]; at 50.0 µM 98.6% | [8]; at 33.0 µM 80% | [8]; at 100.0 µM 98% | [9]; [18] 98% | [9]; at 50.0 µM 93.4% | [10]; at 11.0 µM 85% | [10]; at 33.0 µM 93% | [10]; [18] 98% | [10]; at 50.0 µM 98.5% | [10]; at 100.0 µM 99% | [11]; at 11.0 µM 87% | [11]; at 33.0 µM 97% | [11]; at 100.0 µM 99% | [12]; at 11.0 µM 88% | [12]; at 33.0 µM 99% | [12]; at 100.0 µM 99% | [16]; at 11.0 µM 91% | [16]; at 33.0 µM 98% | [16]; at 100.0 µM 99% | [13]; [18] 98% | [13]; at 50.0 µM 98.6% | [14]; at 11.0 µM 93% | [14]; at 33.0 µM 98% | [14]; at 100.0 µM 98%
